# Source: PubChem BioAssay AID2315 (National Center for Advancing Translational Sciences (NCATS), 2010)
# In all, about 290,000 compounds went through this assay and about 27,000 (9.3%) were called active. Rule as the data show it: active = inhibition mostly above about 28% (no sharp cut-off); inactive = mostly below about 43%. This excerpt belongs to a sample that is enriched for actives.
# Assay: A qHTS for Small Molecule Inhibitors of Shiga Toxin; also: 0% is about no effect
# Conditions: Vero cells, Shiga toxin protein synthesis inhibition reporter; at 38.7 µM, active compounds read high
row,Compound,inhibition
1,Cc1ccnc(Nc2nc3ccccc3s2)n1,76.8% (active)
2,O=S(=O)(Cc1nnnn1-c1ccccc1)c1ccccc1,-12.2% (inactive)
3,CCCc1nc2ccccc2c(=O)n1/N=C/c1ccc(O)c(O)c1,-7.79% (inactive)
4,COc1ccc(CN(C)C(=O)Cc2ccsc2)c(OC)c1OC,-10.3% (inactive)
5,COc1ccc(-c2nnc(SCc3cccnc3)o2)cc1,48.5% (active)
6,C=CCCN(C(Cc1ccccc1)C(=O)OC)S(=O)(=O)c1cc(Br)ccc1Br (configuration not stated),2.22% (inactive)
7,CCOc1ccccc1/C=N/NC(=O)CNC(=O)COc1ccccc1,11.6% (inactive)
8,COc1ccc(N2CC(C(=O)N[C@@H](C)C(=O)N3CCCCC3)CC2=O)cc1 (some centres not stated),-4.4% (inactive)
9,Cc1ccc(C(=O)/C=C/c2c(C)nn(-c3ccccc3)c2Cl)cc1,45.2% (active)
10,O=C(NC(=O)c1cc(OCC(F)(F)F)ccc1OCC(F)(F)F)Nc1ccccc1,27.7% (inactive)
11,NS(=O)(=O)c1ccc(CCNc2nc(C(F)(F)F)nc3ccccc23)cc1,-9.53% (inactive)
12,COc1ccc(C2=NN(c3ccccc3)C(c3cccs3)C2)cc1 (configuration not stated),3.11% (inactive)
13,CCOc1ccc(N/C(N)=N/c2nc(C)c(C)c(=O)[nH]2)cc1,0.318% (inactive)
14,Cc1c(Br)c([N+](=O)[O-])nn1CC(=O)Nc1sc2c(c1C(=O)OC(C)C)CCC(C)C2 (configuration not stated),-7.24% (inactive)
15,COc1ccc(C(=O)/C=C/c2ccc(-c3ccccc3)cc2)cc1CSCC(=O)O,-14.5% (inactive)
16,O=[N+]([O-])c1ccc(N(CCO)Cc2ccccc2)c([N+](=O)[O-])c1,6.65% (inactive)
17,COc1ccc(N2CCC(N3CCN(C)C(CCO)C3)CC2)cc1 (configuration not stated),0.592% (inactive)
18,O=C(O)c1ccc(/C=N/NC(=O)c2ccc(Br)cc2)cc1,17.5% (inactive)
19,O=C(Nc1ccccc1)Nc1ccc(C(F)(F)F)cn1,53% (active)
20,O=C(NCCc1ccccc1)C1CC1,8.81% (inactive)
21,Cc1cccc(NC(=O)c2cccnc2Cl)n1,21.6% (inactive)
22,O=S(=O)(ON(c1ccccc1)S(=O)(=O)c1ccccc1)c1ccccc1,-5.69% (inactive)
23,CCC(C)Cn1c(O)cc2nn(-c3nc4ccccc4s3)c(=O)c-2c1C (configuration not stated),29.1% (inactive)
24,O=C(CN1CCN(c2ccccn2)CC1)NCc1cccs1,-22.2% (inactive)
25,O=C(Oc1ccc2c(c1)CCC2)N1CCOCC1,97.3% (active)
26,Cc1cnc(C(=O)Oc2cccc(Cl)c2Cl)cn1,-6.08% (inactive)
27,Cc1cc(NC(=O)CSc2nnc(-c3ccc(Cl)s3)o2)no1,20.2% (inactive)
